# An excerpt weighted towards active compounds, which were near 8.3% of everything screened.
# FBPA Giardia inh = inhibitors of Giardia lamblia fructose-1,6-bisphosphate aldolase. Potency, µM (doses to about 59.6 µM), hits mostly inhibitors. AID 2451. A8B2U2. purified Giardia FBPA. actives 0.71% (n = 290,000); also: nearly all actives have a fitted effect of over 55% in size
# Target sequence (A8B2U2 whole entry, looked up): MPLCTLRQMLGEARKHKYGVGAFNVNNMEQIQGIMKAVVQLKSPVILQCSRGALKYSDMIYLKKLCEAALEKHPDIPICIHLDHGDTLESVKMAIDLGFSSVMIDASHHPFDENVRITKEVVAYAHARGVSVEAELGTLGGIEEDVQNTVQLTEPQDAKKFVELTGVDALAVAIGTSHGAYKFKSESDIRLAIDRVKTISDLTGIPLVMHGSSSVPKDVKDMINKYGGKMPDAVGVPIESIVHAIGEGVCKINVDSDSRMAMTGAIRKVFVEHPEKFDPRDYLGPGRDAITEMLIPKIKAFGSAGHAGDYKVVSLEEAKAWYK
#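 40 nM FBPA preincubated 10 min at RT with compound (up to 57.5 uM final), then substrate plus GAPDH/TPI/NAD/arsenate coupling and diaphorase/resazurin added. Fluorescence read after 20 min at RT, 525/598 nm.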
# Lassa entry inh = Lassa virus entry inhibition | Lassa virus pseudotype entry inhibition, cell reporter | AID 540256 | Potency, µM (doses to about 37.9 µM), most hits filed as inhibitors | actives 1.2% (n = 300,000); calls by dose curve; tested in HEK293 cells; also: nearly all actives have a fitted effect of over 50% in size
# MARV entry inh = blocks Marburg virus binding to or entry into cells; Marburg virus pseudotyped entry inhibition, cell reporter; Potency, µM (titrated, usually from 37.8 µM), most hits filed as inhibitors; actives 1.8% (n = 300,000); AID 540276; calls by dose curve; tested in HEK293 cells
# HCMV antiviral = blocks human cytomegalovirus replication. activity change, negative = inhibition, % at 57.5 µM. HFF cells, HCMV-luciferase reporter, 72 h; active compounds read low. actives 4.5% (n = 410,000). AID 1259415; in the data active = activity change below about -60%; inconclusive = no clear call, values can overlap the other calls; inactive = above about -39%
#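 After 16 h attachment at 37C, HFF cells received test compound and HCMV-luciferase (1 PFU/cell); reporter luminescence read 72 h later, data normalized against buffer-only and known inhibitor Salinomycin.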
# HCV inhibitor = HCV inhibition | actives 3.4% (n = 340,000) | Huh7.5.1 HCVcc-Cre infection, luciferase reporter, 44 h | Potency, µM (titrated, usually from 41.8 µM), usual class: inhibitors
#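 Infectious HCV cell culture screen: compound-treated cells (1,000/well, pre-plated 4 h) are infected with HCVcc-Cre at roughly 0.5 moi and grown 44 h. Infection is quantified by luciferase signal after 15 min substrate incubation at room temperature.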
# FMDV inh = foot and mouth disease virus antiviral activity. FMDV antiviral cell-based qHTS. Potency, µM (doses to about 57.9 µM), hits mostly inhibitors. actives 1.2% (n = 410,000). AID 1159524; calls by dose curve; tested in HEK293T cells; also: read-out not given here; nearly all actives have a fitted effect of over 45% in size
# A number is an active result; - = inactive; ? = inconclusive; . = not tested or not shown; [ ] = dose if it differs, or a comment. Unless noted, calls follow the shape of the dose curve; as a rule, active = well fitted curve in the direction sought with a large enough effect; inconclusive = small, poorly fitted or top-dose-only effect, or another doubt; inactive = no such curve, though single readings can be large; an effect the other way counts as inactive or inconclusive.
SMILES,FBPA Giardia inh,Lassa entry inh,MARV entry inh,HCMV antiviral,HCV inhibitor,FMDV inh
CCn1c(SCC(=O)N2CCC(C)CC2)nnc1-c1ccccc1O,.,-,.,-,.,-
CC1CC(=O)N(CC(=O)Nc2ccc(F)cc2F)c2ccccc2S1 (stereo unspecified),.,.,-,-,.,-
COc1cc(CN(C(=O)c2ccc(OC(C)C)cc2)c2ccccn2)cc(OC)c1OC,.,-,?,-,.,-
COc1ccc(Oc2ncc3nc(-c4ccc(F)cc4)c(=O)n(CCC#N)c3n2)cc1,-,.,.,.,.,-
COc1cccc2c(=O)c3c([nH]c12)OC(C)(C)C3,.,-,-,-,-,-
Cc1cc(C)nc(N2N=C(c3ccccc3)CC2=O)n1,-,-,?,-,-,-
c1ccc(-c2csc(Nc3cccnc3)n2)nc1,-,-,-,-,10µM,-
COc1cccc(C(=O)Nc2ccc(NC(=O)C(C)(C)C)cn2)c1,-,7.08µM,12.6µM,-,?,-
CN(Cc1ccccc1)C(NC(=O)c1ccccc1)C(Cl)(Cl)Cl (stereo unspecified),-,20.6µM,-,-,?,-
COc1cc(C2c3c([nH]c(=O)[nH]c3=O)Nc3ccc4ccccc4c32)ccc1O (stereo unspecified),-,-,?,-,10µM,-
CSc1ccc(CN(C)C(=O)C(Cc2ccccc2)NC(=O)c2ccccc2)cc1 (stereo unspecified),.,?,?,-66.7,.,-
Fc1ccc(NC(=S)NCCc2ccccn2)cc1,-,-,-,?,-,-
O=C(Nc1ccc(N2CCCC2)c(S(=O)(=O)Nc2cccc(C(F)(F)F)c2)c1)c1cccs1,-,?,1.4µM,?,?,-
CN(Cc1cccc2cnccc12)C(=O)c1cc(COc2ccc(F)cc2Cl)on1,-,?,-,-,10µM,-
Cc1ccc(NC(=O)CCC(=O)c2cccs2)cc1F,-,-,-,-64,-,-
O=[N+]([O-])c1ccc(N2CCNCC2)cc1N1CCCCC1,-,-,?,-,10µM,-
CCOC(=O)C1=C[C@@H](C(C)(C)C)N(S(=O)(=O)c2ccc(C)cc2)[C@H]1c1ccc(OC)cc1,.,.,.,-64,.,-
O=C(NC(CSSCC(NC(=O)c1ccccc1)C(=O)O)C(=O)O)c1ccccc1 (stereo unspecified),-,.,.,-,1.58µM,-
CCc1ccc(CC2S/C(=C(\C#N)C(C)=O)NC2=O)cc1 (stereo unspecified),-,5.8µM,?,-90,-,-
CCC(CC)C1C(C#N)=C(N)Oc2n[nH]c(C)c21 (stereo unspecified),-,-,?,-,-,35µM
COc1cc(C(=O)Nc2ccc(NC(=O)c3cccc(Cl)c3)nc2)cc(OC)c1OC,-,?,?,-,3.98µM,-
CN(Cc1ccc(F)cc1)C(=O)C(Cc1ccccc1)NC(=O)c1ccccc1 (stereo unspecified),.,-,?,-,-,-
COc1ccc2c(c1)c(=O)c(C(=O)c1ccc(F)cc1)cn2CC(=O)Nc1ccc2c(c1)OCO2,.,-,-,-,.,-
O=[N+]([O-])c1cc(-c2nc(-c3ccccc3)no2)ccc1NCCc1ccccc1,.,-,-,-,.,-
CC[C@@](N)(C(=O)O)c1ccc(C(=O)O)cc1,-,.,.,.,.,-
SMILES,FBPA Giardia inh,Lassa entry inh,MARV entry inh,HCMV antiviral,HCV inhibitor,FMDV inh
COc1cc2c(OC(C)=O)c3c(c(-c4ccc5c(c4)OCO5)c2cc1OC)C(=O)OC3,-,.,.,-93,?,-
CN(C(=O)COC(=O)c1ccc(C(C)(C)C)cc1)C1CCS(=O)(=O)C1 (stereo unspecified),.,-,-,-,-,-
CC(=O)N(c1nc2ccccc2s1)N1C(=O)c2ccccc2C1=O,.,.,.,-,.,.
CCOC(=O)c1cc(-c2ccc(C)cc2)n(CC(=O)Nc2ccc(OC)c(Cl)c2)c1C,.,.,-,-91,.,-
CCOC(=O)c1c(CS(=O)(=O)c2ccccc2)n(C)c2cc(Br)c(O)c(CN(C)C)c12,-,-,-,?,?,-
Cc1ccc(C)n1C1C(=O)N(Cc2ccc(C(C)C)cc2)c2ccc(Cl)cc21 (stereo unspecified),.,.,.,-,.,.
COc1ccc(OC)c(-c2cc(C(=O)Nc3c(C)nn(Cc4ccc(Cl)cc4)c3C)no2)c1,-,?,?,-,14.1µM,?
COc1ccc(NC(=O)Cn2c(=O)n(-c3cccc(C)c3)c(=O)c3c2c2cc(C)ccc2n3C)cc1OC,.,-,-,-,.,-
C=CCOc1ccccc1C(=O)/C=C1/C(=O)Nc2ccccc21,-,.,.,-103,-,40µM
CCOC(=O)C1=C[C@@H](C(C)(C)C)N(S(=O)(=O)c2ccc(C)cc2)[C@H]1c1cccc(Cl)c1,.,.,.,-88,.,-
CCN(CC)c1nc2ccccc2nc1C(C#N)C(=O)NCCCOC (stereo unspecified),-,-,-,-,7.1µM,?
Cc1cccc(N2CCN(C(=O)CN3C(=O)COc4ccc(S(=O)(=O)N5CCC(C)CC5)cc43)CC2)c1C,.,-,-,-,.,-
O=C(NCc1nc2ccccc2[nH]1)C1=C[C@@H](c2csc3ccccc23)C[C@@H](OCc2ccc(CO)cc2)O1,-,.,.,-,-[8.37 µM],-
COc1cc(CNc2nc(C)c(-c3ccn(C4Cc5ccccc5C4)n3)s2)cc2c1OCO2,.,.,.,.,.,-
COC(=O)N/N=C/c1c(C)c(C(=O)c2ccc(F)cc2)n2ccccc12,-,?,?,-,?,35µM
CCCNC(=O)N1[C@H]2CC[C@@H]1C(C(=O)OC)=C(c1ccc(-c3ccccc3)c(F)c1)C2,.,.,.,-,7.94µM,?
O=C(NCc1ccccc1)C1=C[C@H](c2csc3ccccc23)C[C@H](OCCCCO)O1,-,.,.,-95.3,-,-
Cc1cc2c(C)cc(=O)[nH]c2cc1NC(=O)CCl,-,.,-,-,11µM,?
Cc1nn(Cc2c(Cl)cccc2Cl)c(C)c1NC(=O)c1cc(C(C)C)on1,-,.,.,-98.0,?,-
O=C(CF)NC(NC(=S)Nc1cccc([N+](=O)[O-])c1)C(Cl)(Cl)Cl (stereo unspecified),-,-,-,-69.8,-,-
Cc1c(NC(=S)N/N=C/C=C/c2ccc([N+](=O)[O-])cc2)c(=O)n(-c2ccccc2)n1C,-,-,-,-103,-,?
COC(=O)[C@H](CCSC)NC(=O)C/C=C\[C@@H](C)CO,-[12.9 µM],.,.,.,.,.
CCCCCCCC#Cc1ccccc1C=NS(=O)c1ccc(C)cc1 (stereo unspecified),.,.,-,.,.,.
O=C(/C=C/c1ccc(Cl)cc1)N1CCN(c2ccc([N+](=O)[O-])c(N3CCOCC3)c2)CC1,-,-,-,-,7.9µM,14µM
O=C1c2ccccc2-c2nnc(-c3ccccc3)cc21,-,?,?,-,-,-
